Assay results from the supplement of paper PMC7156485.

Key:
Settings in all cases: concentration: 10 µM; 24 h
HCC1569 [1] = assay: cell number relative to DMSO (% of DMSO); higher = more cells (less growth inhibition / toxicity)
How it was run: (§1)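 H1.0 nuclear intensity or cell number is expressed as percent of the plate control, with the median of replicates taken. HCC1569 and TDF cells were treated with compounds at 10 µM for 24 h at 37 °C, in triplicate, then fixed and immunostained for H1.0 with DAPI as a nuclear stain. HCC1569 values were smoothed to correct for positional effects.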

TDF [2] = assay: as above
How it was run: as §1

TDF [3] = assay: H1.0 immunofluorescence intensity relative to DMSO (% of DMSO); higher = stronger H1.0 induction, active = 120 or more
How it was run: as §1

HCC1569 [4] = assay: H1.0 immunofluorescence intensity relative to DMSO (% of DMSO); higher = stronger H1.0 induction, active = 140 or more
How it was run: as §1
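For H1.0 immunofluorescence intensity relative to DMSO in this document: TDF is a line of transformed human dermal fibroblasts of mesenchymal origin.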
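For cell number relative to DMSO in this document: TDF denotes transformed human dermal fibroblasts of mesenchymal origin.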

| Compound | cell number (HCC1569 [1]) | cell number (TDF [2]) | H1.0 immunofluorescence intensity (TDF [3]) | H1.0 immunofluorescence intensity (HCC1569 [4]) |
| --- | --- | --- | --- | --- |
| CCOC(=O)C=Cc1ccc(O)c(OC)c1 [Ferulic acid ethylester] | 98.3 | 95.4 | 90.2 (inactive) | 93.6 (inactive) |
| O=C(Nc1ccc([N+](=O)[O-])cc1Cl)c1cc(Cl)ccc1O [Niclosamide] | 70 | 78.1 | 104 (inactive) | 120 (inactive) |
| Cc1cc(Nc2ncc3cc(-c4c(Cl)cccc4Cl)c(=O)n(C)c3n2)ccc1F | 36.3 | 7.32 | 201 (active) | 187 (active) |
| CC[C@H](NC(=O)c1c(O)c(-c2ccccc2)nc2ccccc12)c1ccccc1 | 101 | 98.3 | 97.8 (inactive) | 107 (inactive) |
| COc1c2ccoc2cc2oc(C)cc(=O)c12 [Visnagin] | 103 | 102 | 94.7 (inactive) | 82.3 (inactive) |
| CCCCCC(O)C=CC1C(=O)C=CC1CC=CCCCC(=O)O (stereo unspecified) [Prostaglandin J2] | 99.8 | 99.5 | 89.3 (inactive) | 100 (inactive) |
| CCN1CCCC1CNC(=O)c1c(O)c(Cl)cc(Cl)c1OC.O=C(O)C(O)C(O)C(=O)O [S(+)-Raclopride L-tartrate] | 101 | 105 | 90.3 (inactive) | 99.9 (inactive) |
| O=C(ON1C(=O)CCC1=O)N1CCN(C(c2ccc(Cl)cc2)c2ccc(Cl)cc2)CC1 | 77.8 | 82.1 | 112 (inactive) | 126 (inactive) |
| COc1cc2c3cc1Oc1cc(ccc1O)CC1c4c(cc(OC)c(O)c4Oc4ccc(cc4)CC3N(C)CC2)CC[N+]1(C)C (single isomer, unassigned; (+)) [(+)-Tubocurarine chloride] | 103 | 92.5 | 104 (inactive) | 89.2 (inactive) |
| CCCCCC(O)C=CC1C(O)CC2OC(=CCCCC(=O)[O-])CC21.[Na+] (stereo unspecified) [Prostaglandin I2 Na] | 101 | 98.1 | 94.1 (inactive) | 98.3 (inactive) |
| CCCCCCCCCCCC(=O)O [Dodecanoic acid] | 100 | 102 | 103 (inactive) | 101 (inactive) |
| Cc1ccccc1N1CCN(S(=O)(=O)CC23CCC(CC2NC(=O)C(N)CCS(C)(=O)=O)C3(C)C)CC1.Cl (stereo unspecified) | 101 | 104 | 94.1 (inactive) | 99 (inactive) |
| CC(C)(C)n1nc(-c2ccc(Cl)cc2)c2c(N)ncnc21 | 67.2 | 107 | 99.8 (inactive) | 182 (active) |
| CCn1cc(C(=O)O)c(=O)c2ccc(C)nc21 [Nalidixic acid] | 102 | 98.7 | 91.1 (inactive) | 86.1 (inactive) |
| OCCN1CCN(CCCN2c3ccccc3Sc3ccc(Cl)cc32)CC1 [Perphenazine] | 88 | 90.8 | 116 (inactive) | 140 (inactive) |
| O=C1OC(=O)C2C3CCC(O3)C12 (stereo unspecified) [Norcantharidin] | 96 | 92.3 | 105 (inactive) | 103 (inactive) |
| COc1ccc(-n2[nH]c3c(cnc4ccccc43)c2=O)cc1 [2-(4-methoxyphenyl)-1H-pyrazolo[4,3-c]quinolin-3(2H)-one] | 103 | 87.8 | 98.5 (inactive) | 93.6 (inactive) |
| CCCCCCCCCCCCC(=O)O [Tridecanoic acid] | 105 | 92.9 | 107 (inactive) | 101 (inactive) |
| O=C(Nc1ccc(Cl)cc1)C1CCCN(C(=O)c2cccc(-c3ccco3)c2)C1 (stereo unspecified) | 86.8 | 98.7 | 95.1 (inactive) | 116 (inactive) |
| CCN1C(=CC(C)=O)Sc2ccc(OC)cc21 [Cdc2-Like Kinase Inhibitor, TG003] | 97.3 | 112 | 89.5 (inactive) | 119 (inactive) |
| CC(C)(C)NC(=O)C1CCC2C3CCC4NC(=O)C=CC4(C)C3CCC12C (stereo unspecified) [Finasteride] | 102 | 97.4 | 95.4 (inactive) | 108 (inactive) |
| CC(NC(CCc1ccccc1)C(=O)O)C(=O)N1CCCC1C(=O)O (stereo unspecified) [Enalaprilat] | 98.7 | 86.2 | 104 (inactive) | 96.9 (inactive) |
| O=Nc1ccc2oc(=O)ccc2c1 [6-Nitroso-1,2-benzopyrone] | 100 | 103 | 92.2 (inactive) | 101 (inactive) |
| N=C1SC(=Cc2ccc(-c3ccc4c(c3)C(=O)NC4=O)o2)C(=O)N1c1ccc(Br)cc1 [Bioymifi] | 94.2 | 67.9 | 96.5 (inactive) | 277 (active) |
